Hits are enriched below; roughly 13% of the tested compounds scored in any of these assays.
USP8 block: inhibitors of human USP8 deubiquitinase. purified USP8, Ub-rhodamine cleavage fluorescence, 30 min. inhibition, % at 20 µM. 47,000 compounds, 4.2% hits
USP10 inh: inhibitors of human USP10 deubiquitinase. 47,000 compounds, 1.1% hits. inhibition, % at 20 µM. AID 1645856. purified USP10, Ub-rhodamine fluorescence, 60 min. Q14694
USP28 inh: blocks human USP28 ubiquitin-rhodamine cleavage; Q96RU2; purified USP28, Ub-rhodamine cleavage fluorescence, 30 min; inhibition, % at 25 µM; 47,000 compounds, 3% hits; AID 1645857
USP30 block: blocks human USP30 ubiquitin-rhodamine cleavage; Q70CQ3; purified USP30, Ub-rhodamine cleavage fluorescence; inhibition, % at 25 µM; 47,000 compounds, 5.3% hits; AID 1645860
USP17 block: blocks human USP17 ubiquitin-rhodamine cleavage | A8MUK1 | purified USP17, Ub-rhodamine cleavage fluorescence, 3 h | inhibition, % at 50 µM | 47,000 compounds, 6.5% hits | AID 1645855
Numbers stand for hits; n = inactive; x = not tested or not shown. Cut-off read from the data, not from the text of the source: active = inhibition above about 30%; inactive = the rest.

SMILES	USP8 block	USP10 inh	USP28 inh	USP30 block	USP17 block
O=C1CCN(c2ncnc3cc(-c4ccc(F)cc4)sc23)CC1	n	n	n	n	31
O=C(COC(=O)c1ccc2[nH]c3c(c2c1)CCCC3)Nc1ccccc1-c1ccccc1	n	n	n	n	x
Cc1ccccc1Nc1c(-c2ccccc2O)nc2c(C)cccn12	n	n	n	n	n
Cc1ccc2nc(CCc3ccc(NS(=O)(=O)c4cccc(Cl)c4C)cc3)[nH]c2c1	n	n	52	n	n
COc1ccccc1CNC(=O)Cn1c(C)nc2onc(C)c2c1=O	n	n	n	35	n
Cc1cccc(CNC(=O)c2cc(=O)nc3sc(N4CCCCCC4)nn23)c1	n	n	n	n	n
Fc1ccc(F)c(-c2nnc(-c3ccc(-n4ccnc4)nc3)o2)c1	n	n	n	n	47
CCNc1oc(-c2ccc(S(=O)(=O)N3CCCCC3)cc2)nc1C#N	n	n	n	n	63
O=C(CCc1ccc(S(=O)(=O)N2CCOCC2)cc1)Nc1ccc2c(c1)OCO2	n	n	n	n	n
COc1cccc(CNc2nc3c(S(=O)(=O)c4ccc(F)cc4)nnn3c3ccccc23)c1	n	n	n	n	x
O=C(Nc1cccc(S(=O)(=O)NC2=NCCC2)c1)c1cc(-c2ccccc2)n[nH]1	n	n	42	37	39
COc1ccc(NC(=O)Cc2nc(-c3cccc(Cl)c3)no2)cc1	n	n	n	n	n
CS(=O)(=O)c1ccccc1C(=O)NCCC(c1ccccc1)c1ccccc1	n	n	n	n	n
O=C(COc1ccc(Cl)cc1Cl)NCCCc1ccccc1	n	n	n	32	n
O=C(c1ccc2cc[nH]c2c1)N1CCC2(CC1)N=C(c1ccccc1)NO2	n	n	n	n	34
COc1cc(Cl)c(C)cc1NC(=O)Cn1c(=O)n(CC(=O)NCc2ccco2)c(=O)c2ccccc21	64	43	39	n	50
CCCCc1ccc(NC(=O)Nc2ccccc2C(=O)NCC2CC2)cc1	n	n	n	n	31
CCn1c(SCC(=O)c2c(C)[nH]c3ccccc23)nnc1-c1ccc2c(c1)OCCO2	n	n	41	53	67
CCOc1ccc2[nH]c(=O)c(-c3nc4cc(C)ccn4c3NC(C)(C)C)cc2c1	n	n	n	n	n
Cc1cc(C)c(S(=O)(=O)N2CCOCC2)cc1NS(=O)(=O)c1cccc(C(=O)Nc2ccccc2)c1	n	n	n	n	n
O=C(NC1CCCC1)c1ccc(Cn2c(=O)c3ccccc3n(Cc3cccnc3)c2=O)cc1	n	n	n	n	n
COc1ccc(NC(=O)Cn2cc(C(=O)c3ccccc3)c(=O)c3cc4c(cc32)OCCO4)cc1OC	n	n	n	n	n
CCC1CN(S(=O)(=O)c2ccc3c(c2)NC(=O)CCS3)c2cc(C)ccc2O1 (stereo not drawn)	n	n	n	43	n
CCCC(NC(=O)Cc1c(C)c2ccc(O)c(C)c2oc1=O)C(=O)O (stereo not drawn)	n	n	n	n	n
O=C(NCCCN1CCN(c2ccc(F)cc2)CC1)c1ccc2c(=O)n(CCc3ccccc3)c(=O)[nH]c2c1	30	n	n	42	31
SMILES	USP8 block	USP10 inh	USP28 inh	USP30 block	USP17 block
Cc1c(Cc2ccccc2)c(=O)oc2cc(OCc3nn[nH]n3)ccc12	n	n	44	38	36
COc1cccc(CN2CCC3(CC2)OCCc2cnc(C)nc23)c1	n	n	n	n	n
CCCN1C=NS(=O)(=O)c2cc(C(=O)Nc3ccc(OC)c(Cl)c3)ccc21	n	n	n	n	51
COc1ccc2nc(NC(=O)c3cc4ccc5cccnc5c4[nH]3)sc2c1	80	33	n	n	n
Cc1nc2c(nnn2C[C@H]2CCCN2C(=O)c2ccccc2F)c(=O)[nH]1	n	n	n	n	n
c1nc2onc(C3CCCC3)c2cc1-c1nnc(C2CC2)o1	n	n	n	n	n
O=C(Nc1nc2ccccc2s1)c1cc2ccc3cccnc3c2[nH]1	n	35	x	x	58
O=C(O)CCNC(=O)C1CCC(Cn2cnc3ccccc3c2=O)CC1 (stereo not drawn)	n	n	n	n	n
COc1cccc2cc(-c3csc(N)n3)oc12	n	n	n	n	n
O=c1[nH]c(C2CCN(S(=O)(=O)c3ccc(S(=O)(=O)NC4CC4)cc3)CC2)nc2c1nnn2Cc1cccc(F)c1	n	n	n	n	n
O=C(Cn1cnc2ccccc21)Nc1ccc2c(c1)CCC2	n	n	n	52.6	32.4
Cc1ccn2c(=O)cc(COc3cccc(NC(=O)Nc4ccc(F)cc4)c3)nc2c1	n	n	n	n	38
Cn1c(-c2nnc(SCC(=O)Nc3ccccc3F)o2)cc2ccccc21	n	n	41	82	43
Cc1ccc(Cn2c(=O)c3ccccc3n3c(CCC(=O)N4CCN(c5ccccn5)CC4)nnc23)cc1	n	n	n	55	43
O=C(Cc1nc(-c2ccccc2)n[nH]1)Nc1cccc(F)c1	n	n	n	30	n
O=c1ccc(-c2noc(Cc3cccc(Cl)c3)n2)c[nH]1	n	n	68	n	n
Cc1ccc(CNCc2cc3c(-c4ccc(F)cc4)nn(-c4ccccc4)c3[nH]c2=O)cc1	44.9	n	n	n	n
Cc1ccc(-n2ccn3c(CCC(=O)NC(C)c4ccccc4)nnc3c2=O)cc1C (stereo not drawn)	n	n	n	n	n
O=C(Cn1c(C(=O)NCc2ccc(F)cc2F)cccc1=O)NC1CCCC1	n	n	n	n	n
CC/C=C\C/C=C\C/C=C\CCCCCCCC(=O)O	39	54	74	53	88
CN(C)S(=O)(=O)c1ccc(N2CCCC2)c(C(=O)Nc2ccc(-c3cn4ccsc4n3)cc2)c1	n	n	32	38	52
Cc1c(CC(=O)N2CCN(c3ccc(F)cc3)CC2)c(=O)oc2cc(O)ccc12	n	n	n	n	x
CCOC(=O)C1(Cc2cc(-c3ccccc3C)no2)CCCN(Cc2cncn2C)C1 (stereo not drawn)	n	n	n	n	n
Cc1ccccc1C(=O)N1CCN(c2oc(-c3ccccc3Cl)nc2C#N)CC1	n	n	n	n	n
O=c1ccc(-c2noc(Cc3cccc(C(F)(F)F)c3)n2)c[nH]1	n	n	48	n	n
SMILES	USP8 block	USP10 inh	USP28 inh	USP30 block	USP17 block
CC1CCN(c2ccc3nnc(CCC(=O)NCCN4CCOCC4)n3n2)CC1	n	n	n	n	n
CC(C)CCN1C(=O)CC[C@]2(C(=O)N3CCNC(=O)C3)CCCC[C@@H]12	n	n	n	n	n
Cn1c(C(=O)NCc2ccccn2)cc2c(=O)[nH]c3ccccc3c21	87	n	38	n	80
Cc1ccc(C(C(=O)NCc2ccc3c(c2)OCO3)N(C(=O)c2ccc3c(c2)OCCO3)c2cc(C)cc(C)c2)cc1 (stereo not drawn)	n	n	n	n	n
Cc1ccccc1NC(=O)Cn1c(=O)n(CC(C)C)c(=O)c2nscc21	38	n	n	n	n
COCCN1CCC12CCN(C(=O)c1ccc(-n3cccc3)cc1)C2 (stereo not drawn)	n	n	n	n	n
Cc1cccc(NC(=O)c2nc3c(=O)[nH]c4cc(C)ccc4n3n2)c1	n	n	n	n	35
CCN1C[C@H]2CCN(C(=O)Cc3ccc(OC)cc3)CC[C@H]2S1(=O)=O	n	n	n	n	n

Screening data: PubChem BioAssay, Buhrlage Lab, Dana-Farber Cancer Institute and Novartis Institutes for BioMedical Research (Cambridge, Mass)
